# According to PubChem BioAssay (NCATS):
# Records with an inconclusive call do not appear. The source made the active and inactive calls. Calls follow the shape of the dose curve; as a rule, active = well fitted cell-killing curve with a large enough effect; inconclusive = small, poorly fitted or top-dose-only effect, or effect the other way; inactive = no such curve, though single readings can be large or run the other way.
# Experiment: Viability qHTS for spleen associated tyrosine kinase inhibitor (SYKi) drug resistant MV4-11 cells (AID 1963824); also: nearly all actives have a fitted effect of over 35% in size
# Settings: SYKi-resistant MV4-11 viability, CellTiter-Glo, 72 h; series mostly up to 45 µM
# Outline: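 CellTiter-Glo luminescence, read 10 min after reagent addition, reports viability after a 72 hr compound exposure. Cells are an MV4-11 line made resistant to SYK inhibition, seeded at 500 per well onto compound-containing plates.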
# Potency is read from the fitted curve at half-maximal effect.
row,Structure (SMILES),Potency
1,C[C@]12CC[C@H](OC3OC(CO)C(O)C(O)C3OC3OC(CO)C(O)C(O)C3O)C[C@@H]1CC[C@@H]1C2CC[C@]2(C)[C@@H](C3=CC(=O)OC3)CC[C@]12O (stereo not given in full),5.44 µM (active)
2,COC1CC(OC2CCC3(C=O)C(CCC4C3CCC3(C)C(C5=CC(=O)OC5)CCC43O)C2)OC(C)C1O (stereo not given),0.0709 µM (active)
3,O=C1NC(=O)c2c1c1c3ccccc3n3c1c1c2c2ccccc2n1C1CCC3O1,0.0164 µM (active)
4,C[C@]12CC[C@H](O[C@@H]3O[C@H](CO)[C@@H](O)[C@H](O)[C@H]3O)CC1CC[C@@H]1C2CC[C@]2(C)[C@@H](C3=CC(=O)OC3)CC[C@]12O (stereo not given in full),1.78 µM (active)
5,C[C@H]1O[C@@H](n2cnc3c(N)ncnc32)C[C@@H]1O,inactive
6,C=C[C@H]1[C@H](O[C@@H]2O[C@H](CO)[C@@H](O)[C@H](O)[C@H]2O)OC=C2C(=O)OCC[C@H]21,inactive
7,CN1CCc2cc3c(cc2[C@H]1[C@@H]1OC(=O)c2c1ccc1c2OCO1)OCO3,6.51 µM (active)
8,CC(C)[C@@H](CN1CC[C@@](C)(c2cccc(O)c2)[C@@H](C)C1)NC(=O)[C@H]1Cc2ccc(O)cc2CN1,16.4 µM (active)
9,CNc1ccc2oc(C[C@H]3O[C@@]4(CC[C@H]3C)O[C@H](C(C)C(=O)c3ccc[nH]3)[C@H](C)C[C@H]4C)nc2c1C(=O)O (stereo not given in full),4.61 µM (active)
10,COC(=O)N1CCN(C(=O)Cc2ccc(Cl)c(Cl)c2)[C@@H](CN2CCCC2)C1,inactive
11,COC(=O)[C@]12CCC(C)(C)C[C@@H]1[C@@H]1C(=O)C=C3[C@]4(C)C=C(C#N)C(=O)C(C)(C)[C@@H]4CC[C@@]3(C)[C@]1(C)CC2,0.326 µM (active)
12,C[C@@H]1C[C@@H](O)[C@]2(O)O[C@@H]3C[C@@]4(C=O)C(CC[C@@H]5C4CC[C@]4(C)[C@@H](C6=CC(=O)OC6)CC[C@]54O)C[C@H]3O[C@@H]2O1 (stereo not given in full),0.0317 µM (active)
13,CC1=C2C(=O)C3[C@@H](CC=C4C[C@@H](O)CC[C@@]43C)[C@@H]2CC[C@]12O[C@@H]1C[C@H](C)CN[C@H]1[C@H]2C (stereo not given in full),inactive
14,CC(=O)O[C@H]1CC[C@H]2[C@@H]3CC[C@H]4CC(=O)C=C(C)[C@]4(C)[C@H]3CC[C@]12C,11.6 µM (active)
15,OC1(c2ccc(Cl)cc2)c2ccccc2C2=NCCN21 (stereo not given),16.4 µM (active)
16,COCC1OC(=O)c2coc3c2C1(C)C1=C(C3=O)C2CCC(=O)C2(C)CC1OC(C)=O (stereo not given),2.06 µM (active)
17,CC1=CC2/C=C(\C)CCC(O)C(O)C(O)CC(=O)C23C(=O)NC(CC(C)C)C3C1C (stereo not given),1.78 µM (active)
18,C=C(C)[C@@H]1[C@H]2OC(=O)[C@H]1[C@]1(O)C[C@H]3O[C@]34C(=O)O[C@H]2[C@]14C,inactive
19,CCCCCn1cc(C(=O)Oc2cccc3cccnc23)c2ccccc21,23.1 µM (active)
20,C[C@@H](CN1CCC(n2c(=O)[nH]c3cc(Br)ccc32)CC1)NC(=O)[C@@H]1C[C@H]1c1ccccc1,6.51 µM (active)
21,Oc1ccc2c(c1)C13CCCC[C@H]1[C@@H](C2)N(CC1CCC1)CC3,10.3 µM (active)
22,C[C@@H]1O[C@@H](O[C@H]2CC[C@@]3(C)C(CC[C@@H]4C3CC[C@]3(C)[C@@H](C5=CC(=O)OC5)CC[C@]43O)C2)[C@H](O)[C@H](O)[C@H]1O (stereo not given in full),0.2 µM (active)
23,CC1=CC(=O)[C@@H](O)[C@]2(C)C3[C@@H](O)[C@@H]4OC(=O)[C@@H]([C@H]4C)[C@]3(C)C(=O)[C@H](O)[C@@H]12 (stereo not given in full),12.8 µM (active)
24,O=C1NC(=O)c2c1c1c3ccccc3[nH]c1c1[nH]c3ccccc3c21,0.0517 µM (active)
25,COc1ccc(C23CCC(=O)C=C2N(C)CC3)cc1OC (stereo not given),3.66 µM (active)
26,CN(C(=O)CN1C(=O)COc2cc(Cl)c(Cl)cc21)[C@@H](CN1CCCC1)c1ccc(-c2cccc(C(N)=O)c2)cc1,8.2 µM (active)
27,CCOC(=O)C1(CCc2ccccc2)CCN(Cc2ccc(NC(C)=O)cc2)CC1,23.1 µM (active)
28,O=C(NCCN1CCC2(CC1)C(=O)NCN2c1cccc(F)c1)c1ccc2ccccc2c1,5.8 µM (active)
29,COC(=O)CC1CC2(C(=O)c3c(O)cccc3C2(O)C(=O)OC)C(C)O1 (stereo not given),16.1 µM (active)
30,COC(=O)C1=COC(C)C2CN3CCC4(C(=O)Nc5ccccc54)C3CC12 (stereo not given),14.3 µM (active)
